Screening results (PubChem BioAssay)
Most compounds without a hit are left out; they make up all but 1.9% or so of the library.
EP2 mod – EP2 receptor (human) modulation. induction, % at 25 µM. 0.83% of 260,000 active. EP2-expressing cells, cAMP HTRF FRET, PGE2 co-stimulation. AID 940;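 active means compounds whose cAMP rise, as percent of the full-agonist control response, exceeds 60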;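 further: rat C6 glioma line stably carrying human EP2 under a CMV promoter; the protocol text gives 20 µM as final concentration; 100% = response of wells given 1 µM PGE2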
Target sequence (P43116 whole entry, looked up): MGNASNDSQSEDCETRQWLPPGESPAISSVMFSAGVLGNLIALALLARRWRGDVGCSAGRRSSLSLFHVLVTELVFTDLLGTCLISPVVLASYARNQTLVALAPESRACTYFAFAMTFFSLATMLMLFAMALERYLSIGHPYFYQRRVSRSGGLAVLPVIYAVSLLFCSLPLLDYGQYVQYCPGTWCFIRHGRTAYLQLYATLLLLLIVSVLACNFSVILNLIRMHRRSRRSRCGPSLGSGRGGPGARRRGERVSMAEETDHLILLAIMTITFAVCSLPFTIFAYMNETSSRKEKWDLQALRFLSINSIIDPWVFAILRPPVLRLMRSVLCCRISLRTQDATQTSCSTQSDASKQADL
PGE2 EP2 inh – blocks the human prostaglandin E2 receptor EP2; P43116; C6 glioma cells expressing human EP2, cAMP TR-FRET; cells stimulated with saturating PGE2; inhibition, % at 25 µM; 0.52% of 260,000 active;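 active means percent inhibition above 40 after rounding to a whole number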;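 further: rat C6 glioma host cells with rolipram phosphodiesterase inhibitor present; the protocol text gives 20 µM as final concentration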
S1P4 antag – blocks the human S1P4 receptor. S1P4-expressing cells, antagonist mode, reporter read-out. inhibition, % at 4.98 µM. 0.26% of 220,000 active. AID 1510. O95977; in the data active means inhibition above about 29%;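 further: 0% = wells stimulated with agonist and 100% = vehicle wells without agonist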
Target sequence (O95977 whole entry, looked up): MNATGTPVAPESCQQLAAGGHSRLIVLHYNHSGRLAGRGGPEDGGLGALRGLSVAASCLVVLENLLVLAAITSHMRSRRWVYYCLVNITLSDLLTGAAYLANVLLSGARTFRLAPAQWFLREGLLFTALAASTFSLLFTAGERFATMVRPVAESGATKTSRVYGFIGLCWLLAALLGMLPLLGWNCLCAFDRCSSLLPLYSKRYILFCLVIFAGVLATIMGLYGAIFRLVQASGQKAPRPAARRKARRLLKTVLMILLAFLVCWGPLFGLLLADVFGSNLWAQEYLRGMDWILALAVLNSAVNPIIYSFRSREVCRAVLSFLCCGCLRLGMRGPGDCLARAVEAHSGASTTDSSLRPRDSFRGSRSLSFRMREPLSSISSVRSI
S1P3 antag – blocks the human S1P3 receptor; inhibition, % at 4.98 µM; 0.27% of 170,000 active; AID 485; Q99500; CHO S1P3 NFAT-BLA reporter, FRET fluorescence, antagonist mode;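 active means inhibition above the plate cutoff, the mean inhibition of test wells on that plate plus 3 SD, cut at about 28% in these data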;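 further: cells challenged with S1P at its EC80 of 0.8 µM; blue over green emission ratio from cleaved BLA substrate after 4 h stimulation; 0% = S1P-stimulated wells and 100% = unstimulated DMSO-only wells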
S1P4 agonist – agonists of human S1P4 receptor; 0.35% of 220,000 active; O95977; S1P4-expressing cell line, agonist reporter assay; activation, % at 4.98 µM; in the data active means activation above about 11%;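 further: 0% = DMSO vehicle and 100% = reference agonist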
* marks the source's active call; other numbers are inactive results; · = no result shown; ! = not confirmed by another sample.

SMILES | EP2 mod | PGE2 EP2 inh | S1P4 antag | S1P3 antag | S1P4 agonist
COc1ccc(S(=O)(=O)N2CCN(C)CC2)cc1C | -9.8 | 8.8 | -14.9 | 56.0* | -3.4
Cc1ccc(N=c2ssnc2Cl)cc1 | -46.9 | 134.3* | -17.2 | · | 2.5
CCc1nnc2n1N=C(c1ccc(-c3ccc(Cl)cc3Cl)o1)CS2 | · | · | -2.0 | 13.9 | 2.9
O=C1Nc2ccccc2C1=Nc1ccc(S(=O)(=O)Nc2nccs2)cc1 | -18.7 | 46.0*! | -1.4 | 7.6 | 3.1
CCC(CC)c1nnc(NC(=O)c2cc(Cl)ccc2OC)s1 | -45.3 | 15.8 | · | · | ·
c1ccc(C2=Nn3c(Cn4nnc5ccccc54)nnc3SC2)cc1 | -23.9 | 6.3 | -63.6 | 1.6 | 1.2
CC1(C)C2CCC1(CS(=O)(=O)N1CCOCC1)C(=O)C2 (centres undefined) | -0.3 | 96.3* | 6.9 | · | -0.1
CCn1c(N2CCC(C(=O)NC(C)c3cc(OC)ccc3OC)CC2)nc2ccccc21 (centres undefined) | -27.6 | · | · | · | ·
Clc1ccc(N2CCN(c3ncnc4c3oc3ccccc34)CC2)cc1 | · | 17.0 | · | 14.2 | ·
C[C@H](CCC(=O)NN)[C@@H]1CC[C@@H]2[C@H]3CC[C@H]4C[C@@H](O)CC[C@]4(C)[C@@H]3CC[C@]21C | 21.4 | 48.9* | · | · | ·
CCc1ccc2[nH]c(=O)c(C(c3nnnn3C(C)(C)C)N(Cc3ccco3)CC3CCCO3)cc2c1 (centres undefined) | 66.0* | 10.2 | · | · | ·
COc1ccccc1-c1cc(C(=O)N2CCC(O)(c3cccc(C)c3)CC2)no1 | -108.7 | 5.9 | · | · | ·
CCOC(=O)/C(=C\c1cccnc1)C(=O)c1cc(C(C)=O)c(Nc2ccccc2)s1 | -17.6 | 38.4 | 63.3* | · | -6.0
O=C1CCC(c2ccccc2)=NN1c1nc2ccccc2s1 | -16.1 | 55.7* | · | · | ·
O=C(O)c1cc([N+](=O)[O-])ccc1C(=O)Nc1ccccc1 | 61.2* | 3.9 | -14.1 | · | -2.4
COc1cccc(-n2c(SCC(=O)Nc3ccccc3Cl)nnc2-c2cccs2)c1 | 36.9 | 4.7 | · | · | ·
CCC(=O)N1c2ccc(-c3csc(NC(=O)c4ccccc4Cl)n3)cc2CC1C (centres undefined) | 26.6 | 94.1* | · | · | ·
CCc1cc2ccccc2nc1SCC(=O)Nc1ccccc1Cl | 69.0* | 11.7 | · | · | ·
CSc1nc(Cc2ccccc2)nc2ccccc12 | 62.1* | 12.2 | 1.0 | -11.4 | -2.6
Cc1cc(Cl)ccc1N=c1ssnc1Cl | -54.7 | 76.5* | -5.4 | · | 0.2
C=CCNC(=O)CSc1nnc(-c2ccoc2C)n1-c1cc(C)ccc1C | 1.8 | 15.1 | · | · | ·
C[N+](C)(C)CCN(Cc1cccs1)c1ccccn1 | 13.6 | 55.2* | · | · | ·
CCCn1cc(NC(=O)[C@H]2C[C@@H](c3ccc(F)cc3)NS(=O)(=O)N2C)cn1 | -9.8 | · | · | · | ·
COc1ccc(C(C)=O)cc1CSc1nc2cc(C(=O)O)ccc2c(=O)n1Cc1ccccc1 | 63.7* | 11.9 | 5.4 | -9.3 | 3.0
Cc1nnc2nc(-c3ccccc3)nc(-c3ccccc3)n12 | 82.2* | 5.9 | 1.5 | 13.4 | 1.1
SMILES | EP2 mod | PGE2 EP2 inh | S1P4 antag | S1P3 antag | S1P4 agonist
CN1/C(=C/C(=O)c2ccc(Cl)cc2)Sc2cc3c(cc21)OCO3 | -61.9 | 75.4* | -11.9 | -28.0 | -0.9
Cc1ccccc1C1C(C#N)=C(N)NC(S)=C1C#N (centres undefined) | 70.6* | 14.3 | · | · | ·
COc1ccc2cc(CN(Cc3ccccc3OC)Cc3nnnn3C3CCCCC3)c(=O)[nH]c2c1 | 57.5 | 2.6 | · | · | ·
Cc1cc(NC(=O)CSc2nc(C3CC3)nc3sc4c(c23)CCC(C)C4)no1 (centres undefined) | · | 3.7 | -0.1 | -13.5 | -2.2
Cn1c(CSc2ncccn2)nnc1SCC(=O)N1CCCC1 | 6.3 | 7.9 | -8.4 | -0.7 | 0.9
Cc1onc(-c2c(F)cccc2Cl)c1C(=O)N[C@@H]1C(=O)N2[C@H]1SC(C)(C)[C@H]2C(=O)O | 20.3 | 54.8* | · | · | ·
Cc1ccc(-n2cnnn2)c(Br)c1 | -23.0 | 12.1 | · | · | ·
CCOc1cc(/C=N/NC(N)=S)cc(Br)c1OCc1ccccc1C | 62.6* | 8.0 | 21.7 | · | 1.1
C=CCc1cc(CN2CCC(C(=O)c3cccnc3)CC2)cc(OC)c1OC | 72.0* | 8.3 | · | · | ·
Cc1ccc(C)n1-c1ccc(-c2nnc3n2CCCCC3)s1 | 27.7 | 58.6* | -10.8 | 6.3 | 1.1
CC(C)=CCc1c(O)c(CC=C(C)C)c2c(c1O)-c1cc(O)c(O)cc1CC2 | · | 54.2* | · | · | ·
Cn1c(CSCc2ccc(Cl)cc2Cl)n[nH]c1=S | -5.5 | 13.2 | -2.5 | -4.4 | 1.8
Cc1cc(C)c2nc(C(F)(F)F)nc(N3CCN(C(=O)c4ccco4)CC3)c2c1 | 38.9 | 4.1 | -19.5 | 19.5 | -1.2
CCN1CCN(c2ccc(NC(=O)c3ccc([N+](=O)[O-])o3)cc2)CC1 | -137.5 | 95.1* | · | · | ·
CCc1ccc2nc(SCC(=O)Nc3ccccc3C(F)(F)F)c(C#N)cc2c1 | -20.8 | 12.0 | · | · | ·
COC(=O)c1ccc(Oc2nc(C)cc(Oc3ccccc3)n2)cc1 | 58.9 | 9.2 | -8.1 | 0.4 | 2.4
CN(C(=O)COC(=O)CNC(=O)c1ccccc1Cl)c1ccccc1 | 34.9 | 4.2 | -13.6 | -8.4 | 0.9
COc1cc(NC(=O)c2cc3ccccc3oc2=O)ccc1S(=O)(=O)N1CCOCC1 | -9.5 | 9.2 | · | · | ·
COc1ccc(S(=O)(=O)Nc2cc(C)ccn2)cc1OC | 13.3 | 8.3 | -6.4 | 114.8* | -0.3
Cc1ccc(C(=O)C2=C(O)C(=O)N(CCc3ccccc3)C2c2cccnc2)o1 (centres undefined) | 28.9 | 20.2 | · | · | ·
O=C(NC1CCCCC1)C(c1ccco1)N(Cc1ccc2c(c1)OCO2)C(=O)Cc1cccs1 (centres undefined) | 87.0* | 9.7 | · | · | ·
COc1ccc(C[C@@H]2C(=O)N[C@H](C)C(=O)N(C)[C@@H]3Cc4ccc(cc4)Oc4cc(ccc4O)C[C@@H](C(=O)N[C@@H](C)C(=O)N[C@H](C)C(=O)N2C)N(C)C3=O)cc1 | 26.1 | 40.7* | · | · | ·
O=C(CCSc1ccc(Cl)cc1)NCc1ccc2c(c1)OCO2 | -94.8 | 6.3 | · | · | ·
Cn1ncc(S(=O)(=O)Cc2ccccc2)c(Cl)c1=O | -33.0 | 88.8* | 2.3 | 1.9 | 0.4
COC(=O)C1=CC(C(=O)c2cccs2)=NN(c2ccc(OC)cc2)C1C(=O)OC (centres undefined) | 63.0* | 10.3 | 3.1 | -4.8 | 2.7
SMILES | EP2 mod | PGE2 EP2 inh | S1P4 antag | S1P3 antag | S1P4 agonist
CCCC(C)C(=O)Nc1ccccc1C(=O)OCC (centres undefined) | 19.4 | 12.2 | -4.6 | · | 2.5
COP(=O)(OC)c1nc(-c2ccccc2)oc1NCc1ccccc1 | 43.8 | 4.0 | -8.5 | 2.8 | -0.7
c1ccc(OCCOCCN2CCN(C(c3ccccc3)c3ccccc3)CC2)cc1 | 61.4* | 6.8 | -2.5 | 9.4 | -0.2
C/C=C/Cn1c(SCc2ccc(Cl)cc2)nc2c1c(=O)[nH]c(=O)n2C | 63.4* | 7.5 | -13.3 | 14.1 | 1.5
COc1ccccc1NC(=O)CSc1nc(C)cc(C)c1C#N | 45.3 | 8.0 | · | · | ·
O=C(c1ccco1)N1N=C(c2ccc(Cl)cc2)CC1(O)C(F)(F)F (centres undefined) | 60.5* | 6.7 | -16.6 | 12.0 | 2.0
CCc1nc(SCc2ccccc2)[nH]c(=O)c1C | 15.4 | 4.3 | · | · | ·
